BRCA1 expr act: activators of BRCA1 expression; MCF7-BRCA1-FFLuc reporter, luminescence, 48 h; response scale: scaled: vehicle 0%, 10 µM genistein 100%; Potency, µM (series often up to 46.1 µM), for the others: at the highest dose activation, most hits filed as activators; 380,000 tested, 1.1% active; AID 624202; further: potency means the concentration at half of the fitted maximal effect; nearly all actives have a fitted effect of over 80% in size
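First, MCF7-BRCA1-FFLuc cells (2000/well) attach for 2 h; next, compounds are pin-added and incubated 48 h at 37 °C; finally, luciferase reagent is added and luminescence read after 15 min.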
Nrf2 activator: activates Nrf2 signaling. Potency, µM (doses to about 46.1 µM), for the others: at the top dose activation, most hits filed as activators. AID 624171. 410,000 tested, 0.31% active. AREc32 ARE-luciferase reporter (MCF7-derived line), luminescence, 24 h; further: potency means the concentration at half of the fitted maximal effect; % of control where 0% means no effect; nearly all actives have a fitted effect of over 65% in size
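Nrf2 activation is followed as ARE-luciferase induction in the AREc32 line after one day of compound treatment; luminescence is read with Steady-Glo.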
ELG1 DNA repair: ELG1-dependent DNA repair inhibition. HEK293T ELG1-luciferase reporter, luminescence, 16 h; DNA damage induced by 5-fluorouridine. Potency, µM (highest dose often 46.1 µM), inactives show top-dose activity change, negative = inhibition, usual class: inhibitors. 330,000 tested, 2.3% active. AID 504467; further: potency means the concentration at half of the fitted maximal effect; on the % scale 0 is the no-effect control and ±100 the full control effect; nearly all actives have a fitted effect of over 55% in size
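Overnight (16 hr) co-exposure of 2,000 cells/well to 5-fluorouridine and compound at 37 °C preceded detection. Luciferase was quantified via ONE-Glo luminescence; loss of signal denotes inhibition.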
IL2 activator: activators of IL-2 | 360,000 tested, 0.065% active | IL-2 activation reporter assay, cell-based qHTS; stimulated with anti-CD3/CD4/CD28 beads; in transgenic mouse T cells | activation, % (series mostly up to about 46 µM); in the data active means activation above about 50%; inconclusive means mostly about 30% to 49%; further: 0% is about no effect
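Unstimulated transgenic mouse T cells; 60-min compound exposure; bead-based TCR/CD4/CD28 stimulation; 18 h culture, 37 degrees C; dual fluorescence (EGFP, DsRed) plate cytometry.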
An asterisk follows results filed as active; ? = inconclusive; . = not tested or not shown; ! = not confirmed by another sample; [ ] = remark or other dose. Only some compounds are listed: those with a hit (about 3.1% of all), similar ones and a draw of the others. Unless noted, the call rests on the fitted dose curve; in most records, active means well fitted curve in the direction sought with a large enough effect; inconclusive means small, poorly fitted or top-dose-only effect, or another doubt; inactive means no such curve, though single readings can be large; an effect the other way counts as inactive or inconclusive.

SMILES	BRCA1 expr act	Nrf2 activator	ELG1 DNA repair	IL2 activator
COc1cc(C2CC(=O)c3c([nH]c(C(=O)OCCOC(C)C)c3C)C2)cc(OC)c1OC (stereo unspecified)	-40%	-1%	10µM*	-4
N/C(=N\OC(=O)c1cccc2ccccc12)c1cccc([N+](=O)[O-])c1	-21%	26%	7%	-2
CCN(CC)c1nn2c(=O)c(C(=O)NCc3ccc(OC)cc3OC)cnc2s1	.	0%	.	.
CCc1ccc(CNC(=O)Cn2nc(C)c3nn(-c4ccc(Cl)cc4)c(C)c3c2=O)cc1	.	0%	.	.
COc1ccc(OCC(=O)Nc2nnc3n2CCS3)cc1	5%	0%	.	.
CC(=O)N(Cc1ccco1)Cc1cc2cccc(C)c2n2nnnc12	.	.	-6%	.
O=S(=O)(c1ccc(Cl)cc1)c1cnc2ccccc2n1	-42%	?	3%	-2
CCCCCCn1c(NCC)nc2c1c(=O)n(C)c(=O)n2C	-34%	1%	5.8µM*	0
COc1ccc(OC)c(/C=N\NC(=O)c2cc3c(ccc4ccccc43)o2)c1	0%	-1%	16µM*	-4
O=C(Nc1ccc(N2CCN(C(=O)c3ccco3)CC2)cc1)c1ccc(F)cc1	-12%	4%	21µM*	-3
CCc1cc2c(=O)n(-c3ccccc3)cnc2s1	18µM*	5%	?	1
CC(C)(C)C(=O)Nc1nnc(CCc2ccccc2)s1	4.5µM*	5%	?	1
CCCCNC(=O)c1nc(C2CCN(S(=O)(=O)c3ccc(S(C)(=O)=O)cc3)CC2)oc1-c1ccccc1	.	.	.	-1
COc1cc(NC(=O)C2CCN(S(=O)(=O)c3c(C)noc3/C=C/c3ccccc3F)CC2)cc(OC)c1OC	.	6%	.	.
O=C(Nc1ccc(-c2csc(Nc3ccccc3)n2)cc1)c1cc([N+](=O)[O-])cc(C(F)(F)F)c1	-65%	0%	9.2µM*	0
CCn1cc(C(=O)NCCc2ccc(OC)c(OC)c2)c(=O)c2cc(S(=O)(=O)N3CCc4ccccc4C3)ccc21	-31%	1%	.	.
Cc1cc2c(Nc3ccccc3O)ncnc2s1	-49%	11µM*	.	-1
O=C(Cn1cnc2c(cnn2-c2ccccc2)c1=O)Nc1cc(S(=O)(=O)N2CCOCC2)ccc1Cl	-18%	3%	23µM*	-2
CCOC(=O)Cn1c(=O)n(CC2CCCO2)c2nc(-c3ccccc3F)nc(C(N)=O)c21 (stereo unspecified)	12%	0%	.	.
O=C(Nc1ccc2[nH]c3c(c2c1)CCCC3)c1ccco1	27%	13µM*	4.5µM*	0
COC(=O)c1ccccc1NC(=O)Cn1ncc2c(C)n(Cc3ccc(F)cc3)c(C)c2c1=O	.	0%	.	.
Cc1nc(NC(=O)c2oc3ccccc3c2C)sc1C(=O)N(C)C	13µM*	5%	?	-4
COc1ccc(N2C(=O)c3ccccc3NC(=O)C2C(=O)NCC(C)C)cc1 (stereo unspecified)	.	.	.	0
Cc1cccc(CN2C(=O)/C(=C\c3ccc(C(=O)NCCN4CCOCC4)cc3)Sc3ccccc32)c1	-39%	-2%	21µM*	4
O=[N+]([O-])c1ccc(O/N=[N+](\[O-])N2CCCC2)c([N+](=O)[O-])c1	0%	.	.	.
SMILES	BRCA1 expr act	Nrf2 activator	ELG1 DNA repair	IL2 activator
CC1=C(C(=O)OC(C)C)C(c2ccc(C)o2)C(C(=O)OC(C)C)=C(C)N1	-13%	3%	18µM*	-3
CCc1ccccc1NC(=O)CN1CCN(C(=O)c2ccc(OCc3cn4ccccc4n3)cc2)CC1	-8%	0%	6.5µM*	0
COc1cccc(CNn2c(-c3cccc(C)c3)nc3ccccc3c2=O)c1O	-24%	1%	16µM*	-2
O=C(Nc1nsc(-c2ccccc2)n1)c1ccc(F)cc1	11µM*	2%	?	0
Cc1ccc(NC(=O)c2ccc3c(=O)n4c(nc3c2)CCCCC4)nc1	66%	3%	0%	-4
Cc1ccccc1/C=C1\CCCc2ccccc2C1=O	7.1µM*	?	?	-2
Cc1ccc(-n2c(-c3ccc(Cl)cc3)c[n+]3c2CCC3)cc1	-55%	0%	2.9µM*	-5
Cc1ccc(C)c(OCC(O)CN2CCN(CCN3C(=O)c4cccc5cccc(c45)C3=O)CC2)c1 (stereo unspecified)	-46%	23%	18µM*	1
COC(=O)c1sc(N)c(C(=O)OC)c1COC(=O)[C@@H](NS(=O)(=O)c1cccc(Cl)c1)C(C)C	-56%	2%	15µM*	-1
Clc1cccc(N2CCN(CCNc3nc4ccccc4n4cnnc34)CC2)c1	-55%	-1%	21µM*	-2
Cn1c(SCc2ccc(F)cc2)nnc1-c1ccccn1	4.5µM*	-1%	?	1
O=[N+]([O-])c1cc(Oc2cccnc2)cc([N+](=O)[O-])c1	-22%	6%	17%	0
CCC(C(=O)Nc1ccc(C(=O)OC)cc1)n1nc(-c2ccc(C)cc2)c2c(c1=O)CCCC2 (stereo unspecified)	-36%	6%	.	.
Cc1ccc(N/N=C(\C#N)C(=N)N2CCCCCC2)cc1	6%	0%	?	-2
CC(C)COc1ccc(C(=O)Nc2ccc([N+](=O)[O-])cc2)cc1	51%	0%	1.5µM*	0
O=S(=O)(NCC[C@@H]1CC[C@H](NS(=O)(=O)c2cccc(F)c2)[C@@H](CO)O1)c1cccc(F)c1	.	.	.	0
Cc1ccc(-c2nc(Nc3ccc(N4CCOCC4)cc3)c3ccccc3n2)cc1	-98%	13%	23µM*	-5
O=C(Cc1ccc(Br)cc1)N1CCc2ccccc2C1	10µM*	5%	?	1
COC(=O)c1cc2sccc2n1Cc1c(C)cc(C)cc1C	.	-1%	.	.
CC(C)c1ccc(C(O)Cc2nc3ccccc3n2C)cc1 (stereo unspecified)	?	3%	?	-2
Cc1ccccc1NC(=O)C1CCN(S(=O)(=O)c2c(C)noc2/C=C/c2ccco2)CC1	.	1%	.	.
O=C1NC[C@H](CC2CCCCC2)N(CCC23CC4CC(CC(C4)C2)C3)C1=O	23%	0%	.	0
CCOc1ccccc1NCc1cc(=O)oc2cc(C)ccc12	-26%	4%	1%	-8
COc1ccc(-c2cn3ccccc3n2)cc1OC	59%	11µM*	?	-2
CC1(C)COC(c2cc([N+](=O)[O-])ccc2Cl)=N1	0%	-1%	5%	0
SMILES	BRCA1 expr act	Nrf2 activator	ELG1 DNA repair	IL2 activator
Nc1nnc(CC(=O)N/N=C/c2ccc(-c3ccc(F)cc3)o2)s1	9%	0%	0%	1
CCCc1cc(=O)n2[nH]c(-c3ccc(C)cc3)cc2n1	1.4µM*	-1%	?	0
CN(c1ccc(OCC(=O)Nc2nc3ccccc3s2)cc1)S(=O)(=O)c1ccccc1	4%	0%	8.2µM*	-1
Cc1csc2ncc(C(=O)NCc3ccco3)c(=O)n12	-79%	11µM*	-2%	1
O=c1oc2ccccc2n1CSc1nc2ccccc2s1	13µM*	23%	?	-3
CCOc1cccc2sc(=NC(=O)c3ccco3)n(CC(=O)OC)c12	0%	15%	?	-3
OC(Cc1cccc(Br)c1)c1ncc(-c2cccc(C(F)(F)F)c2)[nH]1 (stereo unspecified)	-42%	-3%	.	-1
CN(Cc1ccc2c(c1)OCO2)C(=O)c1cc(-c2ccccc2)c(N2CCOCC2)s1	-17%	4%	?	-1
